Laboratory results taken from PubChem BioAssay (EPA / NIEHS).
Records with an inconclusive call do not appear. The source made the active and inactive calls. The calls were made as follows, unless noted: active = hit-call score of the fitted dose curve at least 0.9, where 1 is the maximum; inconclusive = response in the unintended direction; inactive = score below 0.9.

Assay: CCTE_Harrill_HTTr_Apoptosis_MCF7: CCTE's 6-hour Apoptosis Assessment for the High-Throughput Transcriptomics (HTTr) Platform, in MCF-7 cells cultured in DMEM + 10% fetal bovine serum, Harrill Lab (AID 2284011; active = hit-call score of the fitted dose curve at least 0.9, where 1 is the maximum; inactive = score below 0.9)
Procedure, shortened: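 High-content imaging of CellEvent Caspase 3/7 Green signal follows a six-hour exposure, with eight concentrations per chemical. MCF-7 cells grown in DMEM plus 10% fetal bovine serum; activity fitted in both directions against DMSO.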

Row | Compound | outcome
1 | CC(C)(C)CC(C)(C)c1ccc(OCCOCC[N+](C)(C)Cc2ccccc2)cc1 | inactive
2 | Cc1[nH]c(=O)c(C#N)cc1-c1ccncc1 | inactive
3 | O=C(c1ccccc1)C(O)c1ccccc1 (configuration not stated) | inactive
4 | OC[C@H]1O[C@@H](Oc2ccc(O)cc2)[C@H](O)[C@@H](O)[C@@H]1O | inactive
5 | OCCc1ccccc1 | inactive
6 | CCCCC1(COC(=O)CCC(=O)O)C(=O)N(c2ccccc2)N(c2ccccc2)C1=O | inactive
7 | O=c1[nH]c(=O)c2cn[nH]c2[nH]1 | inactive
8 | O=C(O)c1cccnc1C(=O)O | inactive
9 | c1ccc(Oc2ccccc2)cc1 | inactive
10 | O=[N+]([O-])c1cccc(Cl)c1 | inactive
11 | Clc1cc(Cl)c(-c2c(Cl)c(Cl)cc(Cl)c2Cl)cc1Cl | inactive
12 | CC(C)CCCCCCCCCCCCCCC(=O)O | inactive
13 | CS(=O)(=O)c1ccc(Cl)cc1 | inactive
14 | COc1ccc(COC(C)=O)cc1 | inactive
15 | COC(=O)Nc1ccc(Cl)c(Cl)c1 | inactive

Assay: CCTE_Harrill_HTTr_CellCount_MCF7: CCTE's Cell Proliferation Assessment for the High-Throughput Transcriptomics (HTTr) Platform, Harrill Lab (AID 2284012);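 also: cells exposed to compound for six hours; intended direction is loss of nuclei count meaning fewer cells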
Procedure, shortened: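 MCF-7 cells were exposed for 6 h to an eight-point dilution series; Hoechst-labeled nuclei were counted by high content imaging. Curves were fitted bidirectionally against DMSO as negative control and baseline, with signal loss indicating reduced cell count.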

Row | Compound | outcome | AC50
16 | O=c1c(O)c(-c2ccc(O)cc2)oc2cc(O)cc(O)c12 | inactive | –
17 | CC1(C)COCN1 | inactive | –
18 | c1ccc2[nH]cnc2c1 | inactive | –
19 | Clc1ccc(C(c2ccccc2Cl)C(Cl)Cl)cc1 (configuration not stated) | inactive | –
20 | C=C(C)[C@H]1CC=C(C)C(=O)C1 | inactive | –
21 | [O-]n1ccccc1=S.[O-]n1ccccc1=S.[Zn+2] | – | 50 µM (active)
22 | CCCC(=O)OCCc1ccccc1 | inactive | –
23 | CN(C)CCOc1ccc(/C(=C(/CCCl)c2ccccc2)c2ccccc2)cc1 | inactive | –
24 | CC(C)(C)C1=CC(=O)C(C(C)(C)C)=CC1=O | inactive | –
25 | O=C(O)c1ccc(O)cc1 | inactive | –
26 | CC(=O)Nc1ccc(C(=O)CCl)cc1 | inactive | –
27 | CCC(C)=O | inactive | –
28 | CCCCCCOC(=O)CCC | inactive | –
29 | CC(O)C1CCCCC1 (configuration not stated) | inactive | –
30 | O=C1c2ccccc2C(=O)c2c(O)ccc(O)c21 | inactive | –
31 | C=C1CC[C@H](O)C/C1=C/C=C1\CCC[C@]2(C)[C@@H]([C@H](C)/C=C/[C@H](C)C(C)C)CC[C@@H]12 | inactive | –
32 | C1=CC2C3C=CC(C3)C2C1 (configuration not stated) | inactive | –
33 | CC1(C)O[C@@H]2[C@@H](CO[C@@]3(COS(N)(=O)=O)OC(C)(C)O[C@@H]23)O1 | inactive | –
34 | CS(=O)(=O)c1ccc(C2=C(c3ccccc3)C(=O)OC2)cc1 | inactive | –

Row | Compound | outcome | AC50
35 | Cc1ccc(S(N)(=O)=O)cc1 | inactive | –
36 | COc1cc([C@@H]2c3cc4c(cc3[C@@H](O[C@@H]3O[C@@H]5CO[C@@H](C)O[C@H]5[C@H](O)[C@H]3O)[C@H]3COC(=O)[C@H]23)OCO4)cc(OC)c1O | inactive | –
37 | Cc1ccc(N)c(S(=O)(=O)O)c1 | inactive | –
38 | CC(C)(C)CC(C)(C)c1ccc(OCCOCC[N+](C)(C)Cc2ccccc2)cc1 | inactive | –
39 | Cc1[nH]c(=O)c(C#N)cc1-c1ccncc1 | inactive | –
40 | O=C(c1ccccc1)C(O)c1ccccc1 (configuration not stated) | inactive | –
41 | OC[C@H]1O[C@@H](Oc2ccc(O)cc2)[C@H](O)[C@@H](O)[C@@H]1O | inactive | –
42 | OCCc1ccccc1 | inactive | –
43 | CCCCC1(COC(=O)CCC(=O)O)C(=O)N(c2ccccc2)N(c2ccccc2)C1=O | inactive | –
44 | O=c1[nH]c(=O)c2cn[nH]c2[nH]1 | inactive | –
45 | O=C(O)c1cccnc1C(=O)O | inactive | –
46 | c1ccc(Oc2ccccc2)cc1 | inactive | –
47 | O=[N+]([O-])c1cccc(Cl)c1 | inactive | –
48 | Clc1cc(Cl)c(-c2c(Cl)c(Cl)cc(Cl)c2Cl)cc1Cl | inactive | –
49 | CC(C)CCCCCCCCCCCCCCC(=O)O | inactive | –
50 | CS(=O)(=O)c1ccc(Cl)cc1 | inactive | –
51 | COc1ccc(COC(C)=O)cc1 | inactive | –
52 | COC(=O)Nc1ccc(Cl)c(Cl)c1 | inactive | –
